Compounds without any hit were thinned out: in the full panel of roughly 83,000, 20% have a hit.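 Testing used 96-well plates and a 48-hour single-concentration exposure. Example: -40 means 40% of the starting cells died.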 Values without a mark were called inactive. The source made the active and inactive calls. Rule for the calls: active = growth percent below 10; inactive = the rest.
Tests used:
Experiment in all cases: NCI-60 one-dose screen, 48 h (100 = growth as untreated, 0 = no growth, -100 = all killed)
Details in all cases: 10 µM unless noted
SR leukemia = tested on: SR leukemia
RPMI-8226 leukemia = tested on: RPMI-8226 leukemia
OVCAR-8 ovarian = tested on: OVCAR-8 ovarian
OVCAR-5 ovarian = tested on: OVCAR-5 ovarian
OVCAR-4 ovarian = tested on: OVCAR-4 ovarian
SK-OV-3 ovarian = tested on: SK-OV-3 ovarian
IGROV1 ovarian = tested on: IGROV1 ovarian
OVCAR-3 ovarian = tested on: OVCAR-3 ovarian
HS 578T breast = tested on: HS 578T breast
T-47D breast = tested on: T-47D breast
BT-549 breast = tested on: BT-549 breast
MDA-MB-435 melanoma = tested on: MDA-MB-435 melanoma
SW-620 colon = tested on: SW-620 colon
MCF7 breast = tested on: MCF7 breast
HCT-116 colon = tested on: HCT-116 colon
HCC-2998 colon = tested on: HCC-2998 colon
NCI/ADR-RES ovarian = tested on: NCI/ADR-RES ovarian
KM12 colon = tested on: KM12 colon

Row | SMILES | growth (SR leukemia) | growth (RPMI-8226 leukemia) | growth (OVCAR-8 ovarian) | growth (OVCAR-5 ovarian) | growth (OVCAR-4 ovarian) | growth (SK-OV-3 ovarian) | growth (IGROV1 ovarian) | growth (OVCAR-3 ovarian) | growth (HS 578T breast) | growth (T-47D breast) | growth (BT-549 breast) | growth (MDA-MB-435 melanoma) | growth (SW-620 colon) | growth (MCF7 breast) | growth (HCT-116 colon) | growth (HCC-2998 colon) | growth (NCI/ADR-RES ovarian) | growth (KM12 colon)
1 | O=C1NC(=C(Cl)Cl)/C(=N\S(=O)(=O)NCc2ccccc2)N1 | 65.3% | 75.6% | 94.6% | 98.4% | 108% | 97.1% | 102% | 105% | 122% | 52% | 97.8% | 95.8% | 111% | 74.4% | 94.2% | 127% |  | 
2 | COc1ccc(-c2nc3c(ncc4ccc(=O)[nH]c43)s2)cc1 | 45.5% | 69.2% | 83.9% | 90% | 98.8% | 102% | 67.5% | 85.5% | 88% | 78.7% |  | 80.6% | 66.5% | 62.5% | 79.2% | 91% | 74.6% | 64.8%
3 | COc1ccc(\C=N/N=C(N)/C(N)=N\N=C/c2ccc(OC)cc2)cc1 | 46.9% | 79.2% | 117% | 107% | 117% | 96.1% | 122% | 108% | 87.3% | 90.3% |  | 107% | 103% | 104% | 113% |  | 107% | 110%
4 | Nc1c(C(=O)Nc2ccncc2)sc2nc3c(cc12)C(O)CCC3 (stereo not given) | 84.1% | 89.3% | 98.7% | 97.2% | 114% | 98% | 103% | 119% | 118% | 74.3% |  | 101% | 99.7% | 93.8% | 83.4% |  | 105% | 109%
5 | N#Cc1nc(-c2ccccc2)oc1S(=O)(=O)N1CCN(c2ccccc2)CC1 | 14.7% | 63.4% | 81.3% | 112% | 99.5% | 105% | 78.9% | 111% | 102% | 91.1% | 90.8% | 86.3% | 64.1% | 51.5% | 44.9% | 102% |  | 104%
6 | Nc1n[nH]c2ccc([C@H]3[C@@H]4C5CCC(C5)[C@@H]4c4c(ccc5[nH]ncc45)N3S(=O)(=O)C3CC3)cc12 (stereo not given in full) | 11.3% | 4.56% (active) | 17.4% | 23.4% | 30.3% | 52.7% | 18.8% | -38.8% (active) | 22.7% | 64.6% |  | -35.3% (active) |  | 13.1% | 4.97% (active) |  | 0.763% (active) | 7.27% (active)
7 | CCCCNC(=O)Oc1ccc(/C(=C(/C)Cc2ccc(OC)cc2)c2ccc(OCCN(CC)CC)cc2)cc1 | 16.7% | 66.3% | 86.9% | 82% | 80.3% | 97% | 93.7% | 82% | 76.9% | 42.1% | 87.1% | 66.8% | 93.3% | 28.5% | 42.7% | 85.6% |  | 85.1%
8 | CCOC(=O)Cc1cnc(N/N=C(\C)c2cc3ccccc3o2)s1 | 106% | 98.6% | 94% | 99.7% | 93.5% | 92.1% | 87.4% | 107% | 100% | 70.5% | 109% | 108% | 96.9% | 81.3% | 96.4% | 105% |  | 96.3%
9 | CCN(CC)CC(O)COc1c(Br)c(Br)c(Br)c2c1OC(C)(C)C2 (stereo not given) | 16.7% | 85.5% | 126% | 93.2% | 82.9% | 97.9% | 607% | 14% | -69.4% (active) | 69.5% |  | 1.3% (active) | -65.9% (active) | 73.2% | 45.5% | 76% | 85% | 53.8%
10 | CCC(=O)Oc1ccc(-c2ccccc2)cc1Br | 107% | 104% | 106% | 104% | 105% | 120% | 112% | 114% | 115% | 101% | 109% | 109% | 99.1% | 93.6% | 104% | 112% |  | 111%
11 | Cc1nc2sc(C(=O)Nc3cccc(Br)c3)c(N)c2cc1C(O)c1ccccc1 (stereo not given) | 13.4% | 11.1% | 20.8% | 57% | 70.5% | 35.6% | 32.1% | 8.16% (active) | 21% | 43.2% | 53.7% | 4.05% (active) | 31% | 21.9% | 16.2% | 18.2% |  | 22.8%
12 | COc1ccc(C2=Nc3c(N)nc(N)nc3NC(c3cccc(Nc4ccnc5cc(C(F)(F)F)ccc45)c3)C2)cc1 (stereo not given) | -3.78% (active) | 18.2% | 75.6% | 116% | 68.9% | 84% | 72.1% | 66.4% | 66.3% | 93% |  | 10.1% | 50.4% | 37.7% | 37.9% |  | 87.6% | 40.4%
13 | Cc1cc(N2CCN(CC(=O)Nc3ccc4c(ccn4C)c3)CC2)nc(N2CCCCCC2)n1 | 122% | 76.1% | 83.3% | 100% | 92.2% | 84.4% | 83.5% | 82.6% | 96.8% | 65.4% |  | 95.2% | 93.6% | 77.9% | 85.6% | 127% | 91.5% | 93.1%
14 | Cc1ccc(Nc2cc(N)nc(N)n2)cc1Cl | 108% | 81.6% | 94.5% | 94.6% | 90.3% | 93.8% | 91% | 96.7% | 98.3% | 76.6% | 101% | 98.9% | 112% | 74.7% | 81% | 100% |  | 93%
15 | CCCCCCCCCc1ccc(OCCOCCOCCOCCOCCOCCOCCOCCOCCO)cc1 | -2.84% (active) | -12.1% (active) | 9.01% (active) | 48.3% | 22.4% | 110% | 24.4% | 2.54% (active) | 8.85% (active) | 116% |  | 7.48% (active) | 19.1% | 10.9% | 11% | 23.3% | 1.74% (active) | 13.3%
16 | Ic1ccc(OCCCCn2ccnc2)cc1 | 45.1% | 73.5% | 95.5% | 64.4% | 44.7% | 80.9% | 71.9% | 39.2% | 90.2% | 77.6% | 88.4% | 73% | 58.1% | 89.7% | 65.9% | 68.1% |  | 97.6%
17 | CCCCCCCC[C@@H]1N[C@@H](C(=O)OC)Cc2c1[nH]c1ccccc21 | 107% | 95.4% | 98.6% | 89% | 91.9% | 101% | 82.9% | 101% | 91.7% | 92.7% | 105% | 99.8% | 94.6% | 92% | 95.7% | 107% |  | 99.7%
18 | CC(C)(C)CC(C)(C)NC(=O)Nc1ncccc1OCc1ccccc1 | 89.4% | 84.9% | 99.4% | 91.6% | 84.3% | 104% | 93.9% | 98.5% | 106% | 72% | 98.2% | 99.7% | 98.6% | 80.6% | 75.2% | 92.9% |  | 94.5%
